From PubChem BioAssay (NCI)
This is part of a sample that, as a whole, favours compounds with a hit. Of some 83,000 tested, about 20% had one in any assay.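 The endpoint reported here, percent growth, reads 100 for growth as untreated, 0 for no net growth and -100 for all cells dead.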 Active and inactive are the calls of the source. The calls were made as follows: active = growth percent below 10; inactive = the rest.

Assays:
Assay in all cases: NCI-60 one-dose screen, 48 h (100 = growth as untreated, 0 = no growth, -100 = all killed)
Settings in all cases: 10 µM unless noted
HCT-15 colon = system: HCT-15 colon
HT29 colon = system: HT29 colon
SNB-75 CNS = system: SNB-75 CNS
SNB-19 CNS = system: SNB-19 CNS
U251 CNS = system: U251 CNS
PC-3 prostate = system: PC-3 prostate
SK-MEL-5 melanoma = system: SK-MEL-5 melanoma
UACC-62 melanoma = system: UACC-62 melanoma
LOX IMVI melanoma = system: LOX IMVI melanoma
SK-MEL-28 melanoma = system: SK-MEL-28 melanoma
SK-MEL-2 melanoma = system: SK-MEL-2 melanoma
EKVX NSCLC = system: EKVX NSCLC
SN12C renal = system: SN12C renal
UO-31 renal = system: UO-31 renal
TK-10 renal = system: TK-10 renal
CAKI-1 renal = system: CAKI-1 renal
A498 renal = system: A498 renal
MOLT-4 leukemia = system: MOLT-4 leukemia
ACHN renal = system: ACHN renal
CCRF-CEM leukemia = system: CCRF-CEM leukemia

Measured: growth

O=C1Nc2c(ccc(Cl)c2Cl)/C1=C/c1ccc(O)cc1
inactive: HCT-15 colon 90.8% | HT29 colon 94.7% | SNB-75 CNS 56.7% | SNB-19 CNS 68.8% | U251 CNS 83.8% | PC-3 prostate 98.1% | SK-MEL-5 melanoma 87.1% | UACC-62 melanoma 76.7% | LOX IMVI melanoma 63.7% | SK-MEL-28 melanoma 123% | SK-MEL-2 melanoma 108% | EKVX NSCLC 62.1% | SN12C renal 97.4% | UO-31 renal 61.8% | TK-10 renal 101% | CAKI-1 renal 59.7% | A498 renal 115% | MOLT-4 leukemia 77.3%

O=C(Nc1ccc(Nc2ncccn2)cc1)NC1C=c2ccccc2=CC1 (stereo not drawn)
inactive: HCT-15 colon 102% | HT29 colon 103% | SNB-75 CNS 91.8% | SNB-19 CNS 103% | U251 CNS 99% | PC-3 prostate 108% | SK-MEL-5 melanoma 99.7% | UACC-62 melanoma 92.9% | LOX IMVI melanoma 108% | SK-MEL-28 melanoma 107% | SK-MEL-2 melanoma 102% | EKVX NSCLC 106% | SN12C renal 92.5% | UO-31 renal 80.5% | TK-10 renal 112% | ACHN renal 105% | A498 renal 96.9% | CCRF-CEM leukemia 90% | MOLT-4 leukemia 87.5%

CNC(=O)NCC1OC(n2cnc3c(NC(=O)Nc4ccccc4)ncnc32)C(O[Si](C)(C)C(C)(C)C)C1O[Si](C)(C)C(C)(C)C (stereo not drawn)
active: HT29 colon -67.7% | PC-3 prostate 7.78% | SN12C renal -79.3%
inactive: HCT-15 colon 21.3% | SNB-75 CNS 45.8% | SNB-19 CNS 76.1% | U251 CNS 17.2% | SK-MEL-5 melanoma 48.2% | UACC-62 melanoma 41.9% | LOX IMVI melanoma 13.3% | SK-MEL-28 melanoma 60% | SK-MEL-2 melanoma 56.7% | EKVX NSCLC 23.4% | UO-31 renal 48.3% | TK-10 renal 34.2% | CAKI-1 renal 59.5% | CCRF-CEM leukemia 42.6% | MOLT-4 leukemia 24.1%

CC(O)/C=C/C=C/C(O)CC/C=C/C(=O)NCC(C)(C)O (stereo not drawn)
inactive: HCT-15 colon 104% | HT29 colon 102% | SNB-75 CNS 96.3% | SNB-19 CNS 99.6% | U251 CNS 98.3% | PC-3 prostate 91.7% | SK-MEL-5 melanoma 99.1% | UACC-62 melanoma 90.1% | LOX IMVI melanoma 95.3% | SK-MEL-28 melanoma 111% | SK-MEL-2 melanoma 81.9% | EKVX NSCLC 107% | SN12C renal 99.2% | UO-31 renal 78.4% | TK-10 renal 109% | ACHN renal 106% | A498 renal 99.7% | CCRF-CEM leukemia 95% | MOLT-4 leukemia 76.2%

Cc1cc(C(=O)Nc2ncnc3nc[nH]c23)no1
inactive: HCT-15 colon 102% | HT29 colon 103% | SNB-75 CNS 79.5% | SNB-19 CNS 96.6% | U251 CNS 105% | PC-3 prostate 97% | SK-MEL-5 melanoma 101% | UACC-62 melanoma 97% | LOX IMVI melanoma 99.4% | SK-MEL-28 melanoma 106% | SK-MEL-2 melanoma 131% | EKVX NSCLC 103% | SN12C renal 93.8% | UO-31 renal 80.5% | TK-10 renal 118% | ACHN renal 99.8% | A498 renal 110% | CCRF-CEM leukemia 86.4% | MOLT-4 leukemia 91.7%

C=Cc1cc[n+](CCCCCCCCCCCC)cc1
inactive: HCT-15 colon 110% | HT29 colon 99.2% | SNB-75 CNS 97.4% | SNB-19 CNS 103% | U251 CNS 109% | PC-3 prostate 110% | SK-MEL-5 melanoma 104% | UACC-62 melanoma 105% | LOX IMVI melanoma 99.7% | SK-MEL-28 melanoma 111% | SK-MEL-2 melanoma 150% | EKVX NSCLC 105% | SN12C renal 101% | UO-31 renal 94% | TK-10 renal 137% | CAKI-1 renal 103% | A498 renal 94.9% | CCRF-CEM leukemia 87.9% | MOLT-4 leukemia 94.7%

C=C1C(=O)O[C@H]2[C@H]1CC/C(COC(=O)CCCc1c[nH]c3ccccc13)=C\CC[C@@]1(C)O[C@@H]21
inactive: HT29 colon 21.7% | SNB-75 CNS 76.4% | SNB-19 CNS 71.2% | U251 CNS 56.4% | PC-3 prostate 50.7% | SK-MEL-5 melanoma 71.5% | UACC-62 melanoma 70.1% | SK-MEL-28 melanoma 92.6% | SK-MEL-2 melanoma 88.4% | EKVX NSCLC 74.3% | SN12C renal 54.8% | UO-31 renal 58.5% | TK-10 renal 94.7% | ACHN renal 59.5% | A498 renal 103%
active: HCT-15 colon 7.56% | LOX IMVI melanoma -3.89% | CCRF-CEM leukemia 1.43% | MOLT-4 leukemia 3.73%

COC(=O)CCCCCCCCC1(C)C=CC(C(C)O)=CC1 (stereo not drawn)
inactive: HCT-15 colon 105% | HT29 colon 99.9% | SNB-75 CNS 106% | SNB-19 CNS 107% | U251 CNS 98.5% | PC-3 prostate 97.6% | SK-MEL-5 melanoma 99% | UACC-62 melanoma 107% | LOX IMVI melanoma 96.7% | SK-MEL-28 melanoma 119% | SK-MEL-2 melanoma 104% | EKVX NSCLC 102% | SN12C renal 103% | UO-31 renal 100% | TK-10 renal 92.2% | ACHN renal 114% | A498 renal 96.1% | CCRF-CEM leukemia 99.7% | MOLT-4 leukemia 97.8%

COc1cccc(C(Cc2ccccc2)Nc2ccccc2)c1OC (stereo not drawn)
inactive: HCT-15 colon 91.3% | HT29 colon 73% | SNB-75 CNS 90.1% | SNB-19 CNS 104% | U251 CNS 89.8% | PC-3 prostate 83.2% | SK-MEL-5 melanoma 97.1% | UACC-62 melanoma 88.7% | LOX IMVI melanoma 98.1% | SK-MEL-28 melanoma 107% | SK-MEL-2 melanoma 83% | EKVX NSCLC 96.1% | SN12C renal 103% | UO-31 renal 85.4% | TK-10 renal 96.7% | ACHN renal 106% | A498 renal 90% | CCRF-CEM leukemia 87.5% | MOLT-4 leukemia 78.6%

C#CC(=O)Nc1cccc(Nc2nc3c(c(NCc4ccccc4)n2)CCCC3)c1
active: HCT-15 colon -64.8% | HT29 colon -29.1% | SNB-75 CNS -29.3% | SNB-19 CNS -79.4% | U251 CNS -86.8% | PC-3 prostate -66.2% | SK-MEL-5 melanoma -89.2% | UACC-62 melanoma -77.9% | LOX IMVI melanoma -87.2% | SK-MEL-28 melanoma -84.6% | SK-MEL-2 melanoma -69.1% | EKVX NSCLC -62.3% | SN12C renal -30.7% | UO-31 renal -91.6% | TK-10 renal -97.2% | CAKI-1 renal -85.4% | CCRF-CEM leukemia -8.54% | MOLT-4 leukemia -24.9%

COc1ccc(C(=O)/C=C/c2cn(Cc3ccc(Cl)cc3)c3ccccc23)cc1
active: CAKI-1 renal 2.08% | A498 renal -6.05%
inactive: HCT-15 colon 39.7% | HT29 colon 22.8% | SNB-75 CNS 76.9% | SNB-19 CNS 82.4% | U251 CNS 59.6% | PC-3 prostate 61.3% | SK-MEL-5 melanoma 89.1% | UACC-62 melanoma 31.3% | LOX IMVI melanoma 49.2% | SK-MEL-28 melanoma 80.6% | SK-MEL-2 melanoma 74.6% | EKVX NSCLC 89% | SN12C renal 69.4% | UO-31 renal 53.7% | TK-10 renal 27.4% | CCRF-CEM leukemia 41.1% | MOLT-4 leukemia 39.8%

C=CCn1c(SCC(=O)Nc2ccc(C(=O)/C=C/c3cc(OC)c(OC)c(OC)c3)cc2)nnc1-c1cc(OC)c(OC)c(OC)c1
active: HCT-15 colon 0.237% | HT29 colon -34.8% | U251 CNS 2.63% | LOX IMVI melanoma 5.43% | CCRF-CEM leukemia 1.85%
inactive: SNB-75 CNS 37.2% | SNB-19 CNS 40.6% | PC-3 prostate 49.9% | SK-MEL-5 melanoma 31.7% | UACC-62 melanoma 33.7% | SK-MEL-28 melanoma 66.9% | SK-MEL-2 melanoma 80.9% | EKVX NSCLC 51.8% | SN12C renal 33.8% | UO-31 renal 42% | TK-10 renal 87.3% | ACHN renal 37.8% | MOLT-4 leukemia 12.3%

COc1ccc(Nc2nc(N)nc3c2CCc2occc2-3)cc1
inactive: HCT-15 colon 92% | HT29 colon 87% | SNB-75 CNS 95% | SNB-19 CNS 99.4% | U251 CNS 103% | PC-3 prostate 90.4% | SK-MEL-5 melanoma 94.6% | UACC-62 melanoma 93.9% | LOX IMVI melanoma 93.1% | SK-MEL-28 melanoma 106% | SK-MEL-2 melanoma 106% | EKVX NSCLC 84.1% | SN12C renal 99.5% | UO-31 renal 83.7% | TK-10 renal 121% | ACHN renal 104% | A498 renal 98.2% | CCRF-CEM leukemia 97.3% | MOLT-4 leukemia 94.3%

CCOC(=O)N1CCc2c(sc3nc4nc[nH]n4c(=O)c23)C1
inactive: HCT-15 colon 102% | HT29 colon 100% | SNB-75 CNS 89.4% | SNB-19 CNS 106% | U251 CNS 100% | PC-3 prostate 92.7% | SK-MEL-5 melanoma 104% | UACC-62 melanoma 98.8% | LOX IMVI melanoma 94.6% | SK-MEL-28 melanoma 115% | SK-MEL-2 melanoma 96.6% | EKVX NSCLC 92.4% | SN12C renal 97.3% | UO-31 renal 81.9% | TK-10 renal 105% | ACHN renal 103% | A498 renal 82.3% | CCRF-CEM leukemia 97.8% | MOLT-4 leukemia 100%

Cc1ccc(O)c(C(=O)O)c1
inactive: HCT-15 colon 104% | HT29 colon 102% | SNB-75 CNS 107% | SNB-19 CNS 109% | U251 CNS 92.6% | PC-3 prostate 104% | SK-MEL-5 melanoma 105% | UACC-62 melanoma 104% | LOX IMVI melanoma 101% | SK-MEL-28 melanoma 114% | SK-MEL-2 melanoma 109% | EKVX NSCLC 118% | SN12C renal 104% | UO-31 renal 94% | TK-10 renal 72.7% | ACHN renal 106% | A498 renal 99.9% | CCRF-CEM leukemia 98.1% | MOLT-4 leukemia 97.7%

COc1cc(C2NC(c3cc(OC)c(OC)c(OC)c3)C(C#N)(C#N)C2(C#N)C#N)cc(OC)c1OC (stereo not drawn)
inactive: HCT-15 colon 97.9% | HT29 colon 105% | SNB-75 CNS 80.7% | SNB-19 CNS 98.5% | U251 CNS 106% | PC-3 prostate 99.3% | SK-MEL-5 melanoma 89.5% | UACC-62 melanoma 98.2% | LOX IMVI melanoma 98.2% | SK-MEL-28 melanoma 96.5% | SK-MEL-2 melanoma 101% | EKVX NSCLC 97.6% | SN12C renal 100% | UO-31 renal 83.8% | TK-10 renal 103% | ACHN renal 97.7% | A498 renal 107% | CCRF-CEM leukemia 136% | MOLT-4 leukemia 96.8%

CC(=O)CCSc1ccc(OC(C)=O)cc1
inactive: HCT-15 colon 101% | HT29 colon 90.1% | SNB-75 CNS 86.8% | SNB-19 CNS 97.8% | U251 CNS 95.3% | PC-3 prostate 83.8% | SK-MEL-5 melanoma 96.1% | UACC-62 melanoma 93.1% | LOX IMVI melanoma 98.1% | SK-MEL-28 melanoma 107% | SK-MEL-2 melanoma 99.5% | EKVX NSCLC 105% | SN12C renal 101% | UO-31 renal 87.3% | TK-10 renal 96.3% | ACHN renal 103% | CCRF-CEM leukemia 75.3% | MOLT-4 leukemia 94.1%
